Measured values: PubChem BioAssay
Results with a measured potency or affinity are listed apart. Calls of active or inactive are those of the source. No rule for the calls is given here.

target: Plasmodium falciparum protein kinase 6 (PK6, PF3D7_1337100) (UniProt Q8IDW1); assay: PfPK6 kinase inhibitors, biochemical, TCAMS library (AID 1159586); conditions: recombinant PfPK6, Kinase-Glo ATP depletion luminescence
Sequence (Q8IDW1 1-305): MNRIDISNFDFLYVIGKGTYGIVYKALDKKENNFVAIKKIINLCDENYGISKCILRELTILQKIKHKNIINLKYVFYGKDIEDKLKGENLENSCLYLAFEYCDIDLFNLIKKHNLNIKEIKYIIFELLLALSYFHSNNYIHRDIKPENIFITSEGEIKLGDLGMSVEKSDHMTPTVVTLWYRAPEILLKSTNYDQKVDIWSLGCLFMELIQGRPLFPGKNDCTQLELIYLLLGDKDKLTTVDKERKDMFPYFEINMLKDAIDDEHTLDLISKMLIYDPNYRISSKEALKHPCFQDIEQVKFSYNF

Compound	outcome
CC(C)(C)c1ccc2nccc(Nc3cccc(O)c3)c2c1	inactive
CCc1cn2c3c(cc(C(=O)N[C@@H](Cc4cccc(Cl)c4)[C@H](O)CNC4CCOCC4)cc13)N(C)S(=O)(=O)CC2	inactive
CC[C@H](C)CNC(=O)c1ccnc(-c2ccc(CN3CCC(N4CCCC4)CC3)cc2)c1	inactive
Cc1cccc(Nc2nc(C)cc(N3CCCN(CC4CCCCC4)CC3)n2)c1	inactive
CCCCN1CCN(c2cc(NS(=O)(=O)c3cccc(C(=O)Nc4ccc(C(F)(F)F)cc4)c3)ccc2OC)CC1	inactive
CCC1(CC)N=C(N)N=C(N)N1OCc1ccc(Cl)c(Cl)c1	inactive
CNC(=O)C(C)N(c1ccc(Cl)cc1)c1nc(C(C)(C)C)cs1 (stereo not given)	inactive
CCC[C@@H]([C@@H](CC(C)C)C(=O)N[C@@H](CCCCNC(=O)c1ccccn1)C(=O)Nc1nccs1)N(O)C=O	inactive
CCN=C1NC2=C(CC(C(C)(C)C)CC2)C2(CCC(C(C)(C)C)CC2)S1 (stereo not given)	inactive
C[C@@H]1CN(c2ncc(-c3ccc(CNC4Cc5ccccc5C4)cc3)cn2)C[C@H](C)N1	inactive
O=C(NCc1ccc(Cl)c(Cl)c1)c1cccc(C2CCCN(Cc3ccc4nc[nH]c4c3)C2)c1 (stereo not given)	inactive
Cc1ccc2c(Cl)c(C(=O)N3CC(C)OC(C)C3)sc2c1 (stereo not given)	inactive
COc1cccc(Nc2nc(N)c3ccccc3n2)c1	inactive
Cc1c(CCNC(=O)CCCN2CC(C)CC(C)C2)c2ccccc2n1C (stereo not given)	inactive
COc1ccc2nccc([C@@H](O)CN3CCC(NC(=O)c4nc(Cl)c(Cl)c(N)c4Cl)CC3)c2c1	inactive
O=C(c1cc(C(=O)NC2CCCCC2)c(=O)n(C2CCCCC2)c1)c1cc(F)ccc1O	inactive
O=C(Nc1cccc(CN2CCN(Cc3cccc(O)c3)CC2)c1)c1cc2ccccc2s1	inactive
CC(C)C[C@H](NC(=O)c1cc2ccccc2s1)C(=O)N[C@H]1CCN(Cc2ccc(OCCCN(C)C)c(Cl)c2)C1	inactive
O=C(CCOc1ccccc1)NCC1CCCO1 (stereo not given)	inactive
COc1ccccc1Nc1nc(C)cc(NCc2ccc(-n3ccnc3)cc2)n1	inactive
O=C(N[C@@H](CC1CCCCC1)C(=O)NCCN1CCCCC1)c1ccc(O)c(-c2ccc(Cl)c(Cl)c2)c1	inactive
O=C(Nc1ccc(Cl)cc1)c1ccc(CN2CCCN(CC3CCCCC3)CC2)cc1	inactive
CCCc1cc(OC)c(CC2c3cccc(O)c3CCN2C)cc1OC (stereo not given)	inactive
CCC1CCCCN1S(=O)(=O)c1ccc(OC)c(N2CCN(C(=O)C(Cl)(Cl)Cl)CC2)c1 (stereo not given)	inactive
Cc1cnc(Nc2cccc(CCN3CCOCC3)c2)nc1NC(C)C	inactive
